From PubChem BioAssay
Six1-Eya2 blk – blocks human Six1 binding to Eya2; Q15475+O00167; AlphaScreen GST-Six1/His-Eya2 binding, biochemical; hits give low values; activity change, % (concentration not given with the values); hit rate 0.56% among 360,000; AID 651725; in the data active = activity change below about -65%; inconclusive = mostly about -30% to -63%; also: % is scaled to controls: 0 for no effect and ±100 for the full control effect
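Six1/Eya2 binding was read as AlphaScreen signal after compounds were pinned into GST-Six1 plus His-tagged Eya2 (5X stock 250/500 nM) in pH 8.0 Tris/NaCl/TCEP buffer, beads added, then incubated 1 h, 37 C, dark.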
JMJD2A Tudor – inhibitors of human JMJD2A Tudor domain. AlphaScreen JMJD2A-Tudor / H3K4me3 peptide binding. hit rate 4.4% among 390,000. Potency, µM (top dose mostly 114 µM), without a hit: at the highest dose activity change, negative = inhibition, actives largely listed as inhibitors. O75164; also: potency is read from the fitted curve at half-maximal effect; % is scaled to controls: 0 for no effect and ±100 for the full control effect; nearly all actives have a fitted effect of over 50% in size
CtBP-E1A blk – inhibitors of CtBP/E1A interaction; AlphaScreen GST-E1A/His-CtBP binding, 1536-well; hits give low values; activity change, % (no concentration beside the values); hit rate 0.49% among 340,000; AID 651724; in the data active = activity change below about -65%; inconclusive = mostly about -30% to -63%; also: % is scaled to controls: 0 for no effect and ±100 for the full control effect
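GST-E1A and His-tagged CtBP (125 nM each as 5X stock) were preincubated with pin-transferred compound for 2 h at 37 °C in the dark, then glutathione donor and nickel acceptor beads were added for 1 h before AlphaScreen reading.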
HP1b binding inh – HP1-beta chromodomain-methylated histone interaction inhibition. P83916. hit rate 0.56% among 390,000. Potency, µM (series often up to 114 µM), for inactives: top-dose activity change, negative = inhibition, most hits filed as inhibitors. AlphaScreen HP1-beta / biotin-H3K9me3 peptide binding; also: potency is read from the fitted curve at half-maximal effect; nearly all actives have a fitted effect of over 70% in size
Target sequence (P83916 whole entry, looked up): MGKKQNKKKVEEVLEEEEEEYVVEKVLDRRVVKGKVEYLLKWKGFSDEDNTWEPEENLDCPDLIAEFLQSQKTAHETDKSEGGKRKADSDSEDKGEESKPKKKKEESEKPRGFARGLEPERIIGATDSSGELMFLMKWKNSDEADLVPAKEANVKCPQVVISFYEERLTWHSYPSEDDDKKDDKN
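HP1-beta protein (50 nM final) preincubated 30 min at room temperature with biotinylated H3(1-18)K9me3 peptide (50 nM) in PBS pH 7.4, 0.01% Tween-20, then compound added for 30 min. AlphaScreen streptavidin donor/nickel chelate acceptor beads (10 ug/mL final), 30 min dark, luminescence read.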
BAZ2B block – blocks human BAZ2B; Q9UIF8; AlphaScreen BAZ2B-H3K14Ac peptide displacement; Potency, µM (titrated, usually from 114 µM), for inactives: at the highest dose activity change, negative = inhibition, actives largely listed as inhibitors; hit rate 4.4% among 360,000; AID 504333; also: potency is read from the fitted curve at half-maximal effect; % is scaled to controls: 0 for no effect and ±100 for the full control effect; nearly all actives have a fitted effect of over 60% in size
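Complex of BAZ2B and biotin-H3K14Ac (50 nM apiece) forms over 30 min at RT, then faces library compounds up to 110 uM for another 30 min; AlphaScreen beads added, 20 min dark incubation, luminescence read.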
G9a block – blocks human histone lysine methyltransferase G9a. hit rate 8.8% among 350,000. G9a H3K9 monomethylation, AlphaScreen, 2 h. Potency, µM (titrated, usually from 102 µM), for the others: at the top dose activity, negative = inhibition, hits mostly inhibitors. Q96KQ7. AID 504332; also: potency is read from the fitted curve at half-maximal effect; % is scaled to controls: 0 for no effect and ±100 for the full control effect; nearly all actives have a fitted effect of over 75% in size
Target sequence (Q96KQ7 913-1193 limits assumed): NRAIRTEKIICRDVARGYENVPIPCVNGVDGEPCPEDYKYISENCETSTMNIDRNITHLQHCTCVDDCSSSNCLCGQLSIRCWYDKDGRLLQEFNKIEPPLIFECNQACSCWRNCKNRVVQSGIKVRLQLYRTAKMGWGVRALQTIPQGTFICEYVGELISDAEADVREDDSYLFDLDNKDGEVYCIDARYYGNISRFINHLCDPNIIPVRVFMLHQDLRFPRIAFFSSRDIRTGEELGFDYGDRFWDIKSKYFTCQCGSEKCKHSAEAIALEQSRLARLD
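Compounds were preincubated with 20 nM G9a for 15 min, after which biotinylated H3K9 peptide (500 nM) and SAM (20 uM) started a 2 h room-temperature reaction. Monomethylated product was quantified by antibody-based AlphaScreen chemiluminescence.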
The depositor's hits bear a star; ? = inconclusive; / = no result given; ! = a repeat was not active; [ ] = remark or other dose. In the library only some 10% were active in any assay of this set; here they are far more common. Unless noted, calls follow the shape of the dose curve; as a rule, active = well fitted inhibition curve with a large enough effect; inconclusive = small, poorly fitted or top-dose-only effect; inactive = no such curve, though single readings can be large or run the other way.

SMILES | Six1-Eya2 blk | JMJD2A Tudor | CtBP-E1A blk | HP1b binding inh | BAZ2B block | G9a block
COc1ccc(C2=[N+](C)CCn3cccc32)c(OC)c1 | 7 | 18µM* | 19 | ? | -34% | 7.1µM*
Cc1ccsc1C1NC(=O)c2c(sc3c2CCN(C)C3)N1 (configuration not stated) | -20 | ? | 1 | ? | -7% | 40µM*
Cc1cc(C(=O)COc2nncc3ccccc23)c(C)n1C | 17 | -10% | -15 | -2% | -8% | 79µM*
Cc1c(C(=O)Nc2ccc(F)cc2F)oc2c1-c1nn(Cc3c(F)cccc3Cl)cc1CC2 | / | -8% | / | 28% | -1% | -14%[59 µM]
CC1C=CC(C)C(C(=O)O)C1C(=O)O (configuration not stated) | ? | 45µM* | -15 | -5% | 50µM* | ?
Cc1nc(-c2ccccc2)c(-c2ccccc2)[nH]1 | -10 | ? | -16 | -15% | ? | 6%[59 µM]
COc1cc(C2C(=O)N(C3CCCCC3)CC(=O)N2Cc2ccc(C)cc2)ccc1OC(C)C (configuration not stated) | / | -26% | / | -1% | -6% | 0%[59 µM]
S=C(NC1CCCCC1)N1CCn2cccc2C1c1ccncc1 (configuration not stated) | -5 | -19% | -15 | -8% | 50µM* | ?
CCOc1ccccc1NC(=O)C(NCCN(C)C)c1ccccc1 (configuration not stated) | 1 | 22µM* | 8 | -5% | 50µM* | 10µM*
Cc1cccc2c1-c1sc(C(=O)NCCc3ccc(Cl)cc3)cc1CO2 | / | ? | / | 1% | 2% | -2%[59 µM]
Cc1cccc(OCC(=O)Nc2ccc(S(=O)(=O)N3CCCC3)cc2)c1 | 6 | -10% | -6 | 38% | -9% | 32µM*
O=C(NCCF)C1Nc2ccc(OC(F)(F)F)cc2C2C=CCC12 (configuration not stated) | -3 | -35% | 3 | 9% | / | /
CCOC(=O)c1sc(=S)n(-c2ccccc2)c1N | -5 | -34% | -13 | ? | 1% | ?
CNc1oc(Cc2ccccc2)nc1S(=O)(=O)c1ccc(Cl)cc1 | 2 | ? | 12 | 4% | -26% | 25µM*
COc1cccc(Cc2nc3ccccc3nc2SCC(=O)Nc2cccc(C)c2)c1 | / | -12% | / | 32%[57 µM] | -1% | 3%[59 µM]
COc1cccc(-n2c(-c3ccco3)nc3c(cnn3-c3ccccc3C)c2=O)c1 | / | ? | / | 20% | / | -3%[59 µM]
COc1ccccc1NC(=S)N1CCn2cccc2C1c1cccnc1 (configuration not stated) | -8 | -22% | -13 | 0% | -33% | 56µM*
CCOc1cccc(C2/C(=C(\O)c3ccc4c(c3)OCCO4)C(=O)C(=O)N2Cc2ccncc2)c1 (configuration not stated) | 1 | -14% | 5 | 26% | -16%[57.1 µM] | -10%
COc1ccccc1Nc1ccc(C(=O)O)cc1[N+](=O)[O-] | -3 | -28% | 3 | 10% | -34% | ?
Cc1ccccc1NC(=O)c1ccc(CNS(=O)(=O)c2ccc3c(c2)C(C)(C)C(=O)N3C)cc1 | / | -11% | / | 15% | -17% | 7%[59 µM]
COc1ccccc1NC(=O)Cn1c(=O)n(Cc2nc(-c3ccccc3)no2)c(=O)c2ccccc21 | / | 12% | / | 29% | -11% | -16%[59 µM]
O=C(NCc1ccccc1)c1ccccc1C(=O)c1ncc[nH]1 | 4 | -2% | 6 | 29% | ? | 13µM*
COc1ccc(-c2csc(NC(=O)C3CC(=O)N(Cc4ccccc4)C3)n2)cc1OC (configuration not stated) | -27 | ? | -26 | -24% | ? | 50µM*
CC(C)(C)NC(=O)C(c1ccco1)N(C(=O)Cn1nnc(-c2ccc(F)cc2)n1)c1cccc(F)c1 (configuration not stated) | 2 | -30% | -2 | 4% | 4% | -4%[59 µM]
Cc1cc(C)cc(NC(=O)CSc2ccc(-c3ccco3)nn2)c1 | -14 | -23% | -15 | -2% | ? | 25µM*
SMILES | Six1-Eya2 blk | JMJD2A Tudor | CtBP-E1A blk | HP1b binding inh | BAZ2B block | G9a block
CN1CCN(C(c2ccc(Cl)cc2)c2cc(Cl)c3cccnc3c2O)CC1 (configuration not stated) | ? | 40µM* | -80* | ? | 32µM* | 2.5µM*
CCCCc1nn2c(=O)cc(COC(=O)COc3ccc(C)cc3)nc2s1 | / | -16% | / | 41% | -17% | 2%[59 µM]
CCC1(C)N([O-])C(C)=C(c2ccccc2)[N+]1=O (configuration not stated) | 7 | -8% | 13 | 30% | 2% | -3%[12.7 µM]
COc1ccc(/C=C2/SC(=S)N(CCCC(=O)Nc3cccc(O)c3)C2=O)cc1 | -24 | ? | ? | ? | ? | ?
C/C=C/c1ccc(OCCCNC(C)CC)c(OC)c1 (configuration not stated) | 1 | 1.8µM* | 0 | -34% | 32µM* | ?
COCCN(C(=O)CSc1nc2ccc(OC)cc2[nH]1)c1c(N)n(Cc2ccccc2)c(=O)[nH]c1=O | 2 | -21% | 12 | 23% | 5% | 20µM*
Cc1ccc2c(c1)c1c3n2CCN(C(=O)Cn2c(-c4ccccc4)noc2=O)C3CCC1 (configuration not stated) | -20 | -35% | -23 | -4% | 7% | -11%
CCN(CC)S(=O)(=O)c1ccc(N2CCCC2)c(NS(=O)(=O)c2ccc(OC)cc2)c1 | -2 | -21% | -11 | 34% | -7% | 35µM*
COc1cccc(Oc2ccc(OC)cc2C(=O)O)c1 | 2 | 25µM* | 6 | 6% | -34% | /
COc1ccc(S(=O)(=O)Nc2ccc(S(=O)(=O)Nc3nccs3)cc2)cc1 | 14 | -7% | 0 | 11% | -3% | 50µM*
COc1ccc(-n2nc3c(N4CCCC(C(=O)NCc5ccc(C)cc5)C4)nnc(C)c3c2C)cc1 (configuration not stated) | / | 56µM* | / | 14% | 50µM* | ?
CCc1noc(C)c1C(=O)N1CCN(S(=O)(=O)c2ccc(Cl)cc2)CC1 | 4 | -5% | 8 | 37% | 6% | 0%[59 µM]
CCN(CC)C(=O)c1ccc(/C=C/c2c[nH]c3ccccc23)[n+](C)c1 | -8 | ? | 3 | 19% | -9% | 3.2µM*
CCN(CCCNC(=O)COc1cc(=O)n(C)c2ccccc12)c1cccc(C)c1 | -23 | ? | -17 | -1% | 50µM* | 35µM*
C[C@@H]1NC(=O)c2cc([N+](=O)[O-])cc(I)c2OCC[C@@H](C(N)=O)NC(=O)[C@H](CCC(=O)O)NC1=O | / | / | / | / | ? | 28µM*
COc1ccc(CNc2ccc3cc(S(=O)(=O)N4CCCCC4)ccc3n2)cc1 | / | 3% | / | 30% | -20% | 11µM*
O=C(NCC(c1ccco1)N1CCc2ccccc21)c1cccc([N+](=O)[O-])c1 (configuration not stated) | -24 | 56µM* | -20 | -11% | 50µM* | 4%[2.33 µM]
CCCCc1nc2ccccc2n2c(-c3ccc(OC)cc3)c3c(=O)n(C)c(=O)n(C)c3c12 | / | 10% | / | 97% | 26% | 47%[59 µM]
COc1ccccc1NC(=O)C(=O)NCC(c1cccnc1)N1CCc2ccccc2C1 (configuration not stated) | / | -29% | / | 1% | ? | ?
CC(=O)Nc1ccc2nc(SCc3ccccc3)sc2c1 | / | -16% | / | 32% | -18% | 2%[59 µM]
